Source: PubChem BioAssay
AMA1-RON2 inh: qHTS for Inhibitors of AMA1-RON; Towards Development of Antimalarial Drug Lead: Primary Screen | Plasmodium falciparum AMA1 (3D7) - RON2 peptide interaction | Potency, µM (series often up to 58.2 µM), for the others: top-dose activity change, negative = inhibition, usual class: inhibitors | actives 0.2% (n = 360,000) | AlphaScreen AMA1-biotinylated RON2 peptide binding | AID 720542, 2013;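 also: potency is read from the fitted curve at half-maximal effect; 0% = vehicle wells and -100% = peptide control; nearly all actives have a fitted effect of over 45% in size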
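AMA1 (3D7) with his tag at 25 nM final met compounds first, then biotinylated RON2 peptide at 25 nM; detection used donor plus acceptor beads, 10 µg/mL apiece, read by AlphaScreen after 30 min at room temperature.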
AmpC detergent: qHTS Inhibitors of AmpC Beta-Lactamase (assay with detergent); Potency, µM (highest dose often 114 µM), for the others: at the top dose activity change, negative = inhibition, usual class: inhibitors; actives 0.041% (n = 370,000); AID 485294, 2010; AmpC hydrolysis of nitrocefin, absorbance 480 nm, 0.01% Triton; P00811;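 also: potency is read from the fitted curve at half-maximal effect; 0% = no-compound wells and -100% = no-enzyme wells; nearly all actives have a fitted effect of over 25% in size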
Target sequence (P00811 whole entry, looked up): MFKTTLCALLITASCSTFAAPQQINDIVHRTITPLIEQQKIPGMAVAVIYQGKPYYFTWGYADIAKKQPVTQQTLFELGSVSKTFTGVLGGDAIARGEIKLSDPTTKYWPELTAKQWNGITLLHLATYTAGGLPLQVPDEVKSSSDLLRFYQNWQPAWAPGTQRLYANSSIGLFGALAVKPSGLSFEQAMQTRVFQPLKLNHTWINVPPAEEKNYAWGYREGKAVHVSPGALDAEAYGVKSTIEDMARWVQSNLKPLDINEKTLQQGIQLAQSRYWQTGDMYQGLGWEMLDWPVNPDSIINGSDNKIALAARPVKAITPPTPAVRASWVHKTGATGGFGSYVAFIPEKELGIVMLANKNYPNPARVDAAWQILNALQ
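20 mM phosphate pH 7.0 + 0.01% (detergent screen) or 0.0001% Triton X-100; 5.3 nM AmpC reagent; cpd preinc 15 min RT; nitrocefin (800 uM stock) to start; A480 q20 s × 4 min; Activity was normalised to no-enzyme and no-compound control wells.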
Shiga toxin inh: A qHTS for Small Molecule Inhibitors of Shiga Toxin. actives 9.2% (n = 290,000). AID 2315, 2010. inhibition, % at 38.7 µM. Vero cells, Shiga toxin protein synthesis inhibition reporter; in the data active = inhibition mostly above about 28%, no sharp cut-off; inactive = mostly below about 43%; also: 0% is about no effect
Cycloheximide cs: Cycloheximide Counterscreen for Small Molecule Inhibitors of Shiga Toxin | AID 2314, 2010 | max response, % | actives 12% (n = 300,000) | cell reporter, cycloheximide protein synthesis inhibition counterscreen; in the data active = max response mostly above about 13%, no sharp cut-off; inactive = mostly below about 14%; also: read at 38.3 µM for the half of the compounds with a filed dose; 0% is about no effect
SARS PLpro yeast: qHTS of Yeast-based Assay for SARS-CoV PLP; S. cerevisiae expressing SARS-CoV PLpro, growth rescue; Potency, µM (series often up to 32.9 µM), without a hit: at the highest dose activity, positive = growth rescue, most hits filed as activators; actives 0.19% (n = 330,000); AID 485353, 2010; calls by dose curve; also: potency is read from the fitted curve at half-maximal effect; 0% is about no effect; nearly all actives have a fitted effect of over 55% in size
AmpC inh no detg: qHTS Inhibitors of AmpC Beta-Lactamase (assay without detergent); P00811; AmpC nitrocefin hydrolysis, absorbance 480 nm, 0.0001% Triton; Potency, µM (series often up to 57.1 µM), for inactives: at the highest dose activity change, negative = inhibition, usual class: inhibitors; actives 0.52% (n = 330,000); AID 485341, 2010;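 also: potency is read from the fitted curve at half-maximal effect; plate controls were no compound for no effect and no enzyme for full effect; nearly all actives have a fitted effect of over 20% in size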
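20 mM phosphate pH 7.0 + 0.01% (detergent screen) or 0.0001% Triton X-100; 5.3 nM AmpC reagent; cpd preinc 15 min RT; nitrocefin (800 uM stock) to start; A480 q20 s × 4 min; Activity was normalised to no-enzyme and no-compound control wells.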
* hit, by the source's call; ? = inconclusive; . = not tested or not shown; + = active, no number. The entries come from a sample that favours hits as a whole. Unless noted, calls follow the shape of the dose curve; as a rule, active = well fitted curve in the direction sought with a large enough effect; inconclusive = small, poorly fitted or top-dose-only effect, or another doubt; inactive = no such curve, though single readings can be large; an effect the other way counts as inactive or inconclusive.

SMILES	AMA1-RON2 inh	AmpC detergent	Shiga toxin inh	Cycloheximide cs	SARS PLpro yeast	AmpC inh no detg
O=C1CCCN1CC1CCN(Cc2nc(CC3CC3)no2)CC1	-9%	-5%	48*	11	1%	45%
Cc1ccc(OCc2cc(C(=O)NCCc3cccnc3)no2)cc1C	0%	1%	51*	36*	-3%	22%
CCCCSC(=S)N(C)C1CCS(=O)(=O)C1 (stereo not drawn)	-11%	-3%	-2	-5	-21%	91%
Clc1cccc(Cl)c1CSc1nnc(-c2ccncc2)s1	-6%	6%	15	-2	0%	-14%
CCC(C)NC(=O)/C=C/c1cccs1 (stereo not drawn)	4%	?	10	13	-15%	-14%
Cc1ccsc1/C=C1/C(=O)NN(c2ccccc2)C1=O	-8%	3%	82*	40*	-1%	-25%
C/C(=N\NC(=O)NC1CCCCC1)c1ccco1	-2%	-8%	23	12*	0%	-8%
COc1ccc2nc(N3CCCC(C(=O)NCCCN4C(C)CCCC4C)C3)sc2c1 (stereo not drawn)	-11%	0%	40	20*	5%	40%
O=C(OCC(=O)N1CCCC1)c1ccccc1O	3%	-4%	103*	54*	-1%	-24%
Cc1cc(NC(=O)c2ccoc2C)ccc1Br	-2%	-7%	.	.	5%	-27%
Cn1c(N)c(C(=O)COC(=O)CCCOc2ccc(Cl)cc2Cl)c(=O)n(C)c1=O	9%	1%	-6	-2	-1%	0%
Cc1occc1-c1nnc(SCC(N)=O)o1	0%	0%	35	14	0%	-10%
CN(C)c1ccc(NC(=O)CSc2nnc(-c3cnccn3)n2C)cc1	-14%	?	37	13*	4%	-5%
Nc1ccc(C(=O)Nc2cccc(N)c2)cc1	-6%	-12%	77*	20*	-3%	-48%
CC1(C)Nc2ccccc2C(=O)N1c1ccc(Br)cc1	14%	.	.	.	.	.
COC(=O)c1c(C)[nH]c(C(=O)/C=C/c2cccc(Cl)c2)c1C	27%	-2%	62*	39*	5%	-31%
COc1ccc(N(CC(=O)Nc2cccc3ccccc23)S(C)(=O)=O)cc1	17%	-15%	17	12*	1%	116%
CC1(C(=O)OCC(=O)Nc2ccc(C(N)=O)cc2)CC1(Cl)Cl (stereo not drawn)	-3%	-1%	14	6	3%	-25%
CC(C)(C)c1ccc(C(=O)NCCCNC(=O)c2ccccn2)cc1	64%	-8%	42*	11	-2%	25%
COc1cccc(/C=N/NC(=O)C(=O)N2CCCC2)c1O	-29%	11%	+	61*	?	2%
CC(=O)Nc1nc(COc2ccccc2)cs1	16%	-10%	64*	44*	-1%	-20%
Cc1[nH]n(-c2ccccc2)c(=O)c1/C=N/NC(=O)c1ccccc1F	88%	-10%	64*	25*	-2%	-16%
c1ccc2sc(NN=C3CCCCCC3)nc2c1	22%	6%	68	33*	-2%	-27%
O=C(COC(=O)Cc1ccc(Cl)cc1)Nc1ccc(OC(F)F)cc1	10%	?	-9	1	-2%	-19%
CCOC(=O)c1[nH]c2ccccc2c1NC(=O)c1ccc(OCC)cc1	.	9%	.	.	.	.
SMILES	AMA1-RON2 inh	AmpC detergent	Shiga toxin inh	Cycloheximide cs	SARS PLpro yeast	AmpC inh no detg
CC(C(=O)Nc1ccc(S(=O)(=O)Nc2ncccn2)cc1)N1C(=O)c2ccccc2S1(=O)=O (stereo not drawn)	4%	-10%	.	.	-1%	-11%
CCCCOc1ccc(CSCCN=C(N)N)cc1	-18%	3%	42*	31*	0%	13%
COC(=O)/C(=C\C(=O)c1ccccc1)Nc1cccc(C(F)(F)F)c1	50%	?	98*	44*	-8%	-19%
COc1ccc(OCc2cc(C(=O)N3CCCC(CO)C3)no2)c2ccccc12 (stereo not drawn)	-2%	?	84*	44*	3%	77%
CCOC(=O)Nc1cccc(Nc2ccccc2)c1	-15%	-1%	16	11	-18%	-32%
COc1ccccc1NC(=S)NCCc1ccc(OC)c(OC)c1	-6%	6%	-12	6	-1%	-5%
COc1cccc(Nc2cc(C)c3ccccc3n2)c1	-8%	-5%	66*	25*	1%	-51%
Cc1ccc(NC(=O)C2CC(=O)n3c(nc4ccccc43)N2)cc1 (stereo not drawn)	-16%	-6%	-9	-6	-4%	-36%
COc1ccc(OC)c(NC(=O)CC2SC(=Nc3ccc(F)cc3)N(CCC3=CCCCC3)C2=O)c1 (stereo not drawn)	-27%	?	-1	13*	11%	-41%
COc1ccc(-c2nnc(SCC(=O)NC3CC3)o2)cc1	3%	-21%	.	.	10%	-13%
Oc1ccccc1CNc1ccc(Br)cn1	5%	-1%	11	-3	-4%	-30%
CC(C)Oc1ccccc1/C=N/NC(=O)c1ccc(F)cc1	5%	0%	20*	27*	-3%	-30%
FC(F)Sc1nc(-c2ccccc2)c(-c2ccccc2)n1C(F)F	-28%	5%	7	3	-5%	-12%
CC1CCCN(C(=S)Nc2ccc(F)cc2)C1 (stereo not drawn)	-12%	6%	9	7	2%	-4%
COc1ccccc1CNc1ccc(Br)cn1	0%	3%	99*	50*	-6%	-23%
COc1cccc(C(=O)Nn2c(C)nnc2-n2nc(C)cc2C)c1	7%	?	11	-3	23%	-11%
CCN1CCN(CCCNC(=O)c2ccc3c(c2)NC(=O)c2ccccc2S3)CC1	8%	1%	1	-3	-2%	4µM*
CC(C)NCCCOc1ccc(C(C)(C)c2ccccc2)cc1	-21%	5%	-6	13	-5%	13%
COc1ccc(CNCc2ccc3c(c2)OCO3)cc1Br	-7%	?	15	10	-1%	-17%
Cn1c(=O)cc(OCC(=O)NCc2cccs2)c2ccccc21	17%	-10%	51*	18	5%	-17%
O=C1NC(=S)NC1=Cc1ccccc1O	-3%	.	.	.	.	.
CC(C)(C)n1cnc2cc(NCc3cccs3)ccc21	-11%	-6%	120*	30*	0%	-11%
Fc1cccc(Cl)c1Cc1noc(/C=C/c2ccccc2)n1	49%	-4%	148	21*	-16%	-51%
